Reference: PubChem BioAssay (NCATS)
Unmarked numbers belong to inactive results. Inconclusive results are not listed. A call without a number means that no potency is given here. Activity calls are given as the source filed them. Unless noted, calls come from the whole dose curve; as a rule, active = well fitted curve in the direction sought with a large enough effect; inconclusive = small, poorly fitted or top-dose-only effect, or another doubt; inactive = no such curve, though single readings can be large; an effect the other way counts as inactive or inconclusive.

How the values were obtained:
[1] = AP1 Signaling Pathway (AID 357; active = well fitted curve in either direction with a large enough effect, not every such curve was filed as active;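 note: ME-180 reporter cells stimulated with EGF at its EC50 level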); details: ME-180 AP-1-bla reporter, EGF-induced, beta-lactamase ratio, 5 h; at 7.69 µM (top of the series) unless noted
Summary of the method: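 Cells are seeded overnight, exposed to compound titrations and an EC50 level of EGF for 5 hours at 37 °C, then loaded with CCF4 dye for 2.5 hours. Beta-lactamase activity under the AP-1 element is read as a blue/green ratio.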

[2] = target: Cytochrome P450 1A2 (Homo sapiens) (UniProt P05177); test: p450-cyp1a2 (AID 410; calls by dose curve; note: potency is the fitted concentration of half-maximal effect)
Summary of the method: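 Inhibition was calculated relative to 57 uM furafylline (full inhibition). The reaction used human CYP1A2 at 20nM with Luciferin-ME at its Km, 100uM, driven by an NADPH-regenerating system for 60 min at room temperature.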

[3] = Stat Signaling Pathway (AID 446; active = well fitted curve in either direction with a large enough effect, not every such curve was filed as active;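 note: ME-180 cervical cancer cells given 40 pM IL-6 alongside compound; SIE-controlled beta-lactamase reporter measured as 460/530 nm FRET emission ratio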); details: ME-180 SIE beta-lactamase reporter, IL-6 stimulated, 5 h; at 7.69 µM (top of the series) unless noted
Summary of the method: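 Reporter line: ME-180 cervical carcinoma, SIE-beta-lactamase. Treatment: compound with 40 pM IL-6, 5 hrs, 37 C, in low-serum OPTI-MEM with 10 mM HEPES pH 7.3. Detection: 460/530 nm fluorescence.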

[4] = target: Glucocorticoid receptor (Homo sapiens) (UniProt P04150); test: GR-GFP Redistribution (AID 450;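 active = compounds whose dose series gives a full or clear partial fitted curve of increased nuclear translocation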; note: potency is the fitted concentration of half-maximal effect); details: U2OS GR-GFP nuclear translocation, laser cytometry, 2 h
[5] = target: Glucocorticoid receptor (Homo sapiens) (UniProt P04150); test: GR-EFC Redistribution (AID 451; calls by dose curve; note: potency is the fitted concentration of half-maximal effect); details: CHO-K1 GR-EFC translocation, beta-gal luminescence, 2 h
Summary of the method: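 CHO-K1 cells stably expressing nuclear-localized β-gal enzyme acceptor and GR fused C-terminally to the enzyme donor fragment; ligand-driven nuclear translocation restores β-gal by complementation. Compounds titrated up to 46 uM final, 2 h at 37 °C; luminescence read.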

[6] = target: Mitogen-activated protein kinase 10 (Mus musculus) (UniProt Q61831); test: JNK3 AlphaScreen Assay (AID 530; active = well fitted curve in either direction with a large enough effect, not every such curve was filed as active;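 note: kinase came from lysate of stimulated human HepG2 cells; signal reports phosphorylation of biotinylated GST-cJun 1-79 at Ser73 with 10 µM ATP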)
Summary of the method: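 JNK3 came from HepG2 lysates pre-activated with IL-1beta and TNF-alpha and phosphorylated biotinylated GST-cJun (1-79) at 10 uM ATP, pH 7.6, room temperature. Compounds were titrated. AlphaScreen signal used anti-phospho-cJun (Ser73) antibody.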

[7] = target: 3',5'-cyclic-AMP phosphodiesterase 4B (Homo sapiens) (UniProt Q07343); test: qHTS Assay for Inhibitors of PDE-IV (AID 607; active = well fitted activation curve with a large enough effect in the main read-out, with a control signal flat, not every such curve was filed as active)
Summary of the method: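 Cell-based read-out of cAMP via a modified cyclic nucleotide-gated channel and membrane potential dye (535/590 nm) in HEK293 cells expressing PDE4 endogenously. Compounds tested up to 22.9 uM final; 100 uM RO 20-1724 reference.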

[8] = target: Guanine nucleotide-binding protein G(i) subunit alpha-1 (Homo sapiens) (UniProt P63096); test: qHTS Assay for Inhibitors of RGS12 GoLoco Motif Activity (Green Fluorophore) (AID 879);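 note: negative values mean loss of peptide binding seen as reduced polarization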
Summary of the method: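 Fluorescence polarization assay: 50 nM Gαi1 with 10 nM FITC-labeled RGS12 GoLoco peptide in 10 mM Tris pH 7.5, 150 mM NaCl, 0.1 mM GDP, 0.05% NP40, 10 min at room temperature with compound.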

[9] = target: Cytochrome P450 2C9 (Homo sapiens) (UniProt P11712); test: qHTS Assay for Inhibitors and Substrates of Cytochrome P450 2C9 (AID 883); note: nearly all actives have a fitted effect of over 60% in size
Summary of the method: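 CYP2C9 deoxyluciferin hydroxylation, 37C, 60 min with NADPH regeneration; 10nM enzyme, 100uM Luciferin-H (KM). Glo detection reagent stopped reaction; luminescence normalized to sulphaphenazole (57uM) full inhibition.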

[10] = target: Cytochrome P450 3A4 (Homo sapiens) (UniProt P08684); test: qHTS Assay for Activators of Cytochrome P450 3A4 (AID 885); note: nearly all actives have a fitted effect of over 65% in size; note: potency is the fitted concentration of half-maximal effect
Summary of the method: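 Signal was normalized against complete inhibition by 57 uM ketoconazole. The reaction used 20nM CYP3A4 with 25uM Luciferin-PPXE, 10-min compound preincubation and a 60-min NADPH-supported step at RT.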

[11] = qHTS Assay for Identification of Small Molecule Antagonists for NFkB Signaling Pathway (AID 895; active = well fitted inhibition curve with a large enough effect in the signal ratio, with a control signal flat, not every such curve was filed as active; the % refers to the signal ratio)
Summary of the method: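 NFkB-bla ME-180 cervical carcinoma cells with beta-lactamase reporter under NFkB response element; compounds added, then TNF alpha at 10 pM final (EC50), 5 h at 37 C. LiveBLAzer substrate 2 h, room temperature; emission 460/530 nm at 405 nm excitation.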

[12] = target: Cytochrome P450 2C19 (Homo sapiens) (UniProt P33261); test: qHTS Assay for Inhibitors and Substrates of Cytochrome P450 2C19 (AID 899); note: nearly all actives have a fitted effect of over 60% in size
Summary of the method: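 In 50mM KPO4, the reaction held 5nM enzyme and KM-level (10uM) Luciferin-H EGE; it ran 60 min at 37C after NADPH regeneration and a 10 min compound preincubation. Luminescence values were scaled to 57uM ketoconazole as complete inhibition.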

[13] = qHTS Assay for Identification of Small Molecule Agonists for Thrombopoietin (TPO) Signaling Pathway (AID 917)
Summary of the method: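 IL-3-dependent murine pro-B Ba/F3 cells, stably transfected with human TPO receptor and GpIIb-promoter luciferase, are incubated 24 hrs at 37 C with test compound and 26 pM TPO; luciferase signal is read after 10 min at room temperature.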

[14] = target: Muscarinic acetylcholine receptor M1 (Rattus norvegicus) (UniProt P08482); test: qHTS Assay for Antagonists of Acetylcholine Muscarinic M1 Receptor: Kinetic Measurement of Intracellular Calcium Response (AID 943); note: potency is the fitted concentration of half-maximal effect; nearly all actives have a fitted effect of over 75% in size
Summary of the method: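 Intracellular calcium flux, recorded with Fluo-4 in a kinetic plate reader, served as signal; the response to carbachol at EC80 (100 nM final) was taken as maximal over minimal fluorescence after a 10 min compound pre-incubation in rat M1-CHO cells.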

[15] = target: Muscarinic acetylcholine receptor M1 (Rattus norvegicus) (UniProt P08482); test: qHTS Assay for Antagonists of Acetylcholine Muscarinic M1 Receptor: Measurement of IP-One Response (AID 944); note: potency is the fitted concentration of half-maximal effect; nearly all actives have a fitted effect of over 75% in size
Summary of the method: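 Steps: plate transfected CHO-M1 cells overnight; add test compound, 10 min; add carbachol (200 nM, EC80) in stimulation buffer with LiCl; incubate 30 min; add labelled IP1 tracer and anti-IP1 antibody in lysis buffer; read HTRF after 10 min.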

[16] = target: Pyruvate kinase (Leishmania mexicana) (UniProt Q27686); test: qHTS Validation Assay for Inhibitors of Leishmania Mexicana Pyruvate Kinase (AID 945)
Summary of the method: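 Purified LmPYK (E451W mutant, 0.2 nM) was incubated 1 h at room temperature with 0.5 mM PEP and 0.1 mM ADP in 50 mM imidazole pH 7.2, 50 mM KCl, 7 mM MgCl2; ATP formed was read by PKLight luminescence, normalized to DMSO wells.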

[17] = target: Pyruvate kinase PKM (Homo sapiens) (UniProt P14618); test: qHTS Assay for Activators of Human Muscle Pyruvate Kinase (AID 954; active = well fitted curve in the direction sought with a large enough effect, not every such curve was filed as active)
Summary of the method: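 Human PKM2 activity is measured as ATP generation, detected by luciferase-coupled luminescence. The enzyme (0.1 nM) acts on 0.5 mM PEP and 0.1 mM ADP for 1 h at ambient temperature; data are normalized to uninhibited and full-inhibition wells.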

[18] = target: Alpha-galactosidase A (Homo sapiens) (UniProt P06280); test: Counterscreen for Glucocerebrosidase Inhibitors: qHTS Assay for Human alpha-Galactosidase at pH 4.5 (AID 992)
Summary of the method: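 Quantitative HTS: compounds tested from 0.7 nM up to 77 uM against 2 nM enzyme with 80 uM 4-MU alpha-D-galactopyranoside. The 20 min room-temperature reaction is stopped with 1M NaOH/1M glycine, pH 10.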

[19] = target: alpha-glucosidase (Oryza sativa, rice) (UniProt Q653V4); test: Counterscreen for Glucocerebrosidase Inhibitors: qHTS Assay for Rice alpha-Glucosidase at pH 5.0 (AID 997)
Summary of the method: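 Rice alpha-glucosidase (4 nM final) with 400 uM 4-methylumbelliferyl-alpha-D-glucopyranoside in citrate buffer pH 5.0, 20 min at room temperature, stopped at pH 10; fluorescence 365/440 nm, compounds 0.7 nM–77 uM, AC50 from Hill fits.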

Sequence of Glucocorticoid receptor (Homo sapiens) (P04150 whole entry, looked up, the tested form may be a part): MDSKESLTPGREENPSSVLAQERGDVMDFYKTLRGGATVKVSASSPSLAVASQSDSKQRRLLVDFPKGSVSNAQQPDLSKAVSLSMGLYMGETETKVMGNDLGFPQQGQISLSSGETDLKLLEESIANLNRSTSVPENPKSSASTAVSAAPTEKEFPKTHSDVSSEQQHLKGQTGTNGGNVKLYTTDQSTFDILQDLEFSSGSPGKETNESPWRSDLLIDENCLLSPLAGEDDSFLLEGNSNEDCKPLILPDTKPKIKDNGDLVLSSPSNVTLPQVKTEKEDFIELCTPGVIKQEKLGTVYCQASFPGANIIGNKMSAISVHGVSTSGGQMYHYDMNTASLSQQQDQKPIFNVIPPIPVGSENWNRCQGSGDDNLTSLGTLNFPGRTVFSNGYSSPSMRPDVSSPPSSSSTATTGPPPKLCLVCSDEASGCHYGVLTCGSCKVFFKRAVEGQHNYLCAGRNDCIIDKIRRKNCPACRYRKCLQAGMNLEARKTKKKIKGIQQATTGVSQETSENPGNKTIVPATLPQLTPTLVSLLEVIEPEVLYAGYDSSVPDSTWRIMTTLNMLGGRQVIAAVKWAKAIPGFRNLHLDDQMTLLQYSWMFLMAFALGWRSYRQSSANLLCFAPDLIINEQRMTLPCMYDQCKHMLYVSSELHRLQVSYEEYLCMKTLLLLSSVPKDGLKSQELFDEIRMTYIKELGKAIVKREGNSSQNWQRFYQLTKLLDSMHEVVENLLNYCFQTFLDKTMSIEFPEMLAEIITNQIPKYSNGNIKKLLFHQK
Sequence of Muscarinic acetylcholine receptor M1 (Rattus norvegicus) (P08482 whole entry, looked up): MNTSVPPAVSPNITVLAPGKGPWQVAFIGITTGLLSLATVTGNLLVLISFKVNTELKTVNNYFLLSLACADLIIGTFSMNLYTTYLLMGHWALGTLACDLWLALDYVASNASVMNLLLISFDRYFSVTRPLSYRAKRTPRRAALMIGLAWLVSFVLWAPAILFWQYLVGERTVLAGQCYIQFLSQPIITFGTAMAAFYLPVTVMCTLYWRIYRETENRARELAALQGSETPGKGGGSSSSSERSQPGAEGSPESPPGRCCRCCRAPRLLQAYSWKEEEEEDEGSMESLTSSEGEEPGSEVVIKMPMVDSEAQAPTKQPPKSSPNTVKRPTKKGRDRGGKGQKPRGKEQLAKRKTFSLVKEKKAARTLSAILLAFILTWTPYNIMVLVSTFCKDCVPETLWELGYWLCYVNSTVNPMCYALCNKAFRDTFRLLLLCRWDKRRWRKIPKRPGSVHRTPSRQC
Sequence of Pyruvate kinase PKM (Homo sapiens) (P14618 whole entry, looked up): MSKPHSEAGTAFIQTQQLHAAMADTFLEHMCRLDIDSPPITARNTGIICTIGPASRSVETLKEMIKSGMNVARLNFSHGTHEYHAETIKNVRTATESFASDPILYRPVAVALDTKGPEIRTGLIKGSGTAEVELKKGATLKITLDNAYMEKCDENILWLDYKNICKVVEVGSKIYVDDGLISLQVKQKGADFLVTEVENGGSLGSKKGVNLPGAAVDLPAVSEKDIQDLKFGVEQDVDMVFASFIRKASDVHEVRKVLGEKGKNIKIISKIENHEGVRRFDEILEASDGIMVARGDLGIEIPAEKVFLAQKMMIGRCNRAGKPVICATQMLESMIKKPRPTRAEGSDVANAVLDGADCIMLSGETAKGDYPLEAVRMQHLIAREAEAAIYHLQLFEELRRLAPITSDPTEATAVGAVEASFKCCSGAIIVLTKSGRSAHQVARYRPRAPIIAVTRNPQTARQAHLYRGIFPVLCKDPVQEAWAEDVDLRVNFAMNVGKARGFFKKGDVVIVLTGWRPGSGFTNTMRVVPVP
Sequence of Cytochrome P450 3A4 (Homo sapiens) (P08684 whole entry, looked up): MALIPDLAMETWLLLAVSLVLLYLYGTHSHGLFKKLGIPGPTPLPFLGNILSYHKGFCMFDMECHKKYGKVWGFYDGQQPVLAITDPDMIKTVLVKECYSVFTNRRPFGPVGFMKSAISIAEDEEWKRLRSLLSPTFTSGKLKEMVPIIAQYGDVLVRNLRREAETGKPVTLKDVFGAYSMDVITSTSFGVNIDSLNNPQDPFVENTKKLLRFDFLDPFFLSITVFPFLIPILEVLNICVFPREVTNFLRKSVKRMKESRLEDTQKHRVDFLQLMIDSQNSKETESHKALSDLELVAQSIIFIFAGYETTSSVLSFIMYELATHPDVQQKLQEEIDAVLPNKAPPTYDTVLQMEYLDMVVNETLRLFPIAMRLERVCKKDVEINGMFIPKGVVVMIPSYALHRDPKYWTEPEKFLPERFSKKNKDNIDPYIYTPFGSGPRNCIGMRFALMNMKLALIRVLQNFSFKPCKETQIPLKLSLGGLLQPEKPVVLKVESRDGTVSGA
Sequence of Guanine nucleotide-binding protein G(i) subunit alpha-1 (Homo sapiens) (P63096 whole entry, looked up): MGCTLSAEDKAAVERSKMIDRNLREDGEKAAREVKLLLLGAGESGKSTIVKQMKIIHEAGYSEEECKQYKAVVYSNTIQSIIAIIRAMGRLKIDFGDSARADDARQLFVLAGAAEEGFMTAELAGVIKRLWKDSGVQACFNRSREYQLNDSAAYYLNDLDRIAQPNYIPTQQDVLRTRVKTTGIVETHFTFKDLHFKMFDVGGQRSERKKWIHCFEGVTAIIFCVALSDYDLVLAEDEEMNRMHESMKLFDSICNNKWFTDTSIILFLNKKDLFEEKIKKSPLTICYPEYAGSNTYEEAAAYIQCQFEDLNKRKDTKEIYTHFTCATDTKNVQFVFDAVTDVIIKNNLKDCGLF
Sequence of Cytochrome P450 1A2 (Homo sapiens) (P05177 whole entry, looked up): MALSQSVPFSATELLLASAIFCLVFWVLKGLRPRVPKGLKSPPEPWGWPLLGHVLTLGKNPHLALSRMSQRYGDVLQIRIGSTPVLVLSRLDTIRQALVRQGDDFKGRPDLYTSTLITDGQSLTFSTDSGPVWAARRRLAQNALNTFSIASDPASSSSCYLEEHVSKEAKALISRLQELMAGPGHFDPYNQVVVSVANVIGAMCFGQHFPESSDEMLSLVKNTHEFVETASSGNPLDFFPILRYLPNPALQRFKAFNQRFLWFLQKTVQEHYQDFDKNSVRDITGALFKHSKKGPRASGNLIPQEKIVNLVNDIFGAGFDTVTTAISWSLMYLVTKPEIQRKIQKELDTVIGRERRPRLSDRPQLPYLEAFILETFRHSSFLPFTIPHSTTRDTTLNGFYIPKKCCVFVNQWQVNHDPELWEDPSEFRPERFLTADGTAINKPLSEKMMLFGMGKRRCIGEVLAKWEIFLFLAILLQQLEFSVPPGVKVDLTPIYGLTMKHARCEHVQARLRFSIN
Sequence of Pyruvate kinase (Leishmania mexicana) (Q27686 2-499 E452W): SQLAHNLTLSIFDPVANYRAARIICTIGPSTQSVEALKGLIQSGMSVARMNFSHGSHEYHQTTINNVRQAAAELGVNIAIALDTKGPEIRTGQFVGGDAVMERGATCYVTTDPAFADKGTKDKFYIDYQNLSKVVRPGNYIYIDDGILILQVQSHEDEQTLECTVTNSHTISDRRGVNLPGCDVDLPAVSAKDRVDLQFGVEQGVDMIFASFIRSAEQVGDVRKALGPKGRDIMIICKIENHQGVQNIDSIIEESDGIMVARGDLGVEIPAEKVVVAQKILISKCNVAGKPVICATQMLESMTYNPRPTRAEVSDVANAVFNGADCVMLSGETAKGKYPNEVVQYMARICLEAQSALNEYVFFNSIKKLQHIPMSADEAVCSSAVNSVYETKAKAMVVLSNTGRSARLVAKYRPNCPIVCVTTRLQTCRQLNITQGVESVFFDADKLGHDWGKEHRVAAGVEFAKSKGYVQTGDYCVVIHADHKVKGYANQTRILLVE
Sequence of 3',5'-cyclic-AMP phosphodiesterase 4B (Homo sapiens) (Q07343 whole entry, looked up): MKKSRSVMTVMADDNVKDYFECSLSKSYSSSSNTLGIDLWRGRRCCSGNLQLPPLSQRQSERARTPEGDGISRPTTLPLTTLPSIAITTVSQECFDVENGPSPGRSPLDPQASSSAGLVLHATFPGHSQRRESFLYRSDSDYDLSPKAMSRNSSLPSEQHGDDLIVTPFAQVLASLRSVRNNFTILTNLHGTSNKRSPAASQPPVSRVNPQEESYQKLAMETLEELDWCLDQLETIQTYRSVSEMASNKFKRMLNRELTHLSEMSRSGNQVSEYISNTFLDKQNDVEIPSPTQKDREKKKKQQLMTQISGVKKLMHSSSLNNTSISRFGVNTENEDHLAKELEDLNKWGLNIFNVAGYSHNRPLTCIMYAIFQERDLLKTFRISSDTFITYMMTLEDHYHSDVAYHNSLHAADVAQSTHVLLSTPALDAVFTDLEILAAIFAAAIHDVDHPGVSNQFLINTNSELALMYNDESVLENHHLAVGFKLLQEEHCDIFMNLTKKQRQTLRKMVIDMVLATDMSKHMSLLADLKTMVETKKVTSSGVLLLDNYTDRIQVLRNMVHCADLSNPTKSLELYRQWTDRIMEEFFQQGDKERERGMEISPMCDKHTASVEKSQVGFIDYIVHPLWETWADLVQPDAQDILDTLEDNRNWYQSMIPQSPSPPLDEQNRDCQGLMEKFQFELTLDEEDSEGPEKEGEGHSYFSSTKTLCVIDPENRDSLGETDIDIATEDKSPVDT
Sequence of Cytochrome P450 2C19 (Homo sapiens) (P33261 whole entry, looked up): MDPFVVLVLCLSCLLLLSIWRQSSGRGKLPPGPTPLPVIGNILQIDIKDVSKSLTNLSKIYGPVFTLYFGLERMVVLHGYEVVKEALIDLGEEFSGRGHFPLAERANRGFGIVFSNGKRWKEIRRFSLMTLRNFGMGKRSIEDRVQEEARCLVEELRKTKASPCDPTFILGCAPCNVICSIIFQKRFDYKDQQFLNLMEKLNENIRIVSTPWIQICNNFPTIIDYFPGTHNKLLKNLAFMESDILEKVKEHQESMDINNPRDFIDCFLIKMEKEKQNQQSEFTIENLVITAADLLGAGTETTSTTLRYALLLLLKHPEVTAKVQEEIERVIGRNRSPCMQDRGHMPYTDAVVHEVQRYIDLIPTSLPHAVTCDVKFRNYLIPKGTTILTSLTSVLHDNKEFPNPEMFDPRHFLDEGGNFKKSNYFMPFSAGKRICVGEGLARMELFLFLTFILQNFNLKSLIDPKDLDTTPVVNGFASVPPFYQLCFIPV

SMILES | activity change, negative = inhibition [1] | Potency [2] | activity, negative = inhibition [3] | Potency [4] | Potency [5] | Potency [6] | Potency [7] | outcome [8] | Potency [9] | Potency [10] | Potency [11] | Potency [12] | outcome [13] | Potency [14] | Potency [15] | outcome [16] | outcome [17] | outcome [18] | Potency [19]
C[C@@H](COc1ccc(/C=C\c2ccccc2)cc1)[N+](C)(C)C | -11.9% [at 38 µM] | inactive | -2.8% [at 38 µM] | > 46 µM | > 46 µM | inactive | inactive | inactive | inactive | inactive | inactive | inactive | inactive | 4.47 µM (active) | 7.08 µM (active) | inactive | inactive | inactive | inactive
C[C@@H](CN1CCC(Cc2ccccc2)CC1)[C@H](O)c1ccc(O)cc1 | 7.29% [at 38 µM] | 12.6 µM (active) | -25.3% [at 38 µM] | > 46 µM | > 46 µM | inactive | inactive | inactive | – | 10 µM (active) | – | – | inactive | 5.62 µM (active) | 7.08 µM (active) | inactive | inactive | – | inactive
